# Screen size: about 300,000 compounds; about 5,200 (1.7%) were called active. This excerpt belongs to a sample that is enriched for actives. A number with no mark means an inactive call.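 The calls were made as follows: active = mean replicate activation of at least 50% with a set share of replicates each reaching 50%; inconclusive = only one of those two conditions met; inactive = mean below 50% and too few replicates reaching it.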
# Assay: HSF-1 response element luciferase induction – NIH3T3-HGL cells, MG132 stress, luminescence, single point, primary screen (AID 504408);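 also: 0% = median of the neutral control wells and 100% = twice that signal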
# Conditions: NIH3T3-HGL HSF-1 luciferase reporter, MG132, 8 h; at 9 µM; hits give high values; 100% = twice DMSO control signal
row,SMILES,activation
1,Cc1cc2nc3n(c2cc1C)CC1CC(C(=O)NCCC(C)C)N(C)C31 (centres undefined),11.4%
2,S=c1[nH]c(-c2cccs2)cn1-c1ccccc1,33.3%
3,O=C(/C=C\NCC(=O)c1ccccc1)c1ccccc1,16.4%
4,N=c1oc2ccccc2cc1C(=O)N/N=C/c1ccccc1,22.1%
5,O=C(CCC(=O)OCc1ccc(Cl)cc1)Nc1ccccc1,10.6%
6,CC1=NNC(=O)C1Cc1c(Cl)cccc1Cl (centres undefined),8.87%
7,O=C(Nc1ccccc1)c1ccco1,11.5%
8,O=C1[C@H]2[C@@H](c3ccc(Cl)cc3)N3C(=O)N(c4cccc(F)c4)C(=O)[C@@]3(Cc3ccccc3)[C@H]2C(=O)N1C1CCCCC1,-0.394%
9,Cc1ccc(SCC(=O)Nc2nncs2)cc1,-2.82%
10,COc1cccc(NC(=O)CN(C)C(=O)CSCc2nc3scc(-c4cccs4)c3c(=O)[nH]2)c1,0.833%
11,O=C(Nc1ccccc1)c1nnsc1S(=O)(=O)c1ccc(Cl)cc1,79.4% (active)
12,O=C(Cc1ccc(S(=O)(=O)N2CCOCC2)s1)NCCOc1ccccc1F,3.3%
13,Cc1cc(C(=O)N/N=C\C(Br)=C\c2ccccc2)c(C)o1,112% (active)
14,COc1ccc(C(C#N)(CC(=O)O)c2cnccn2)cc1OC (centres undefined),-7.73%
15,C=CCN1C(=O)C(Cc2ccc(OCC)cc2)SC1=Nc1ccc(C(=O)O)cc1 (centres undefined),58.5% (active)
16,O=C1c2ccccc2C(=O)N1CCOc1ccc(F)cc1,43.4%
17,Cc1cc(NC(=O)C(C)N2C(=O)c3ccccc3S2(=O)=O)no1 (centres undefined),-3.5%
18,COc1ccc(NC(=O)c2cc(-c3cc(OC)c(OC)c(OC)c3)nc3ccccc23)c(OC)c1,-3.17%
19,CC(=NCc1ccco1)C1=C(O)c2ccccc2C1=O,106% (active)
20,N#C/C(=C/c1cccc([N+](=O)[O-])c1)c1nnc2n1CCCCC2,-2.78%
21,CCCCn1c(N)c(N(CC(C)C)C(=O)c2cccc(S(=O)(=O)N3CC(C)OC(C)C3)c2)c(=O)[nH]c1=O (centres undefined),-0.424%
22,CCOC(=O)CC1C(=O)NCCN1c1nc2c(C)cccn2c(=O)c1/C=C1\SC(=S)N(C(C)CC)C1=O (centres undefined),-29%
23,CCCc1cc(C(=O)Nc2ccc(Cl)cn2)cs1,43.8%
24,O=C(OCC1OC(Oc2ccc(O)cc2)C(O)C(O)C1O)c1ccccc1 (centres undefined),-4.63%

row,SMILES,activation
1,CCN(CC(=O)Nc1ccc(NC(C)=O)cc1)C(=O)C1CC(=O)N(Cc2ccc(C)cc2)C1 (centres undefined),3.94%
2,CCS(=O)(=O)c1ccc2oc(SCC(=O)N3c4ccccc4CC3C)nc2c1 (centres undefined),-9.09%
3,COc1ccccc1C(=O)NC(=O)COC(=O)C1CC1,16%
4,COc1ccc(C(=O)NC(C)CCc2ccccc2)c(OC)c1 (centres undefined),15.4%
5,O=S(=O)(O)Oc1c[nH]c2ccccc12,-0.476%
6,Cc1ccc2nc(-c3ccc(Br)cc3)cn2c1,-34.2%
7,O=c1oc2ccccc2cc1-c1csc(Nc2ccc(O)cc2)n1,125% (active)
8,O=C(Nc1ccncc1)c1ccc([N+](=O)[O-])cc1Cl,23.1%
9,O=C(c1ccc(Cl)s1)N(Cc1nnc(-c2ccccc2Cl)o1)C1CC1,19.5%
10,COc1cc2ccccc2cc1C(=O)Nc1nc(C)c(C(C)=O)s1,23.8%
11,CCOC(=O)c1c(NC(=O)CN2C(=O)NC3(CCC(C)CC3)C2=O)sc(C)c1CC (centres undefined),2.47%
12,COc1ccccc1C(=O)NC(=O)COC(=O)c1ccco1,-0.902%
13,CCOc1cccc(/C=C/c2ccc3ccccc3n2)c1OC(C)=O,132% (active)
14,N#Cc1ccc(-c2ccc(F)cc2)nc1Sc1ccccc1,-14.9%
15,COc1ccccc1N1CCN(S(=O)(=O)c2ccc(Cl)cc2)CC1,4.97%
16,Cc1ccc(NC(=S)NCCc2ccc(Cl)cc2)c(C)c1,21.9%
17,Cc1c(NC(=O)C(C)OC(=O)c2c3c(nc4ccccc24)CCC(C)C3)c(=O)n(-c2ccccc2)n1C (centres undefined),-5.9%
18,Cc1ccc(C)c(OCCC(=O)OCC(=O)c2ccc3c(c2)NC(=O)CO3)c1,-12.3%
19,Cc1ccc(CSc2nc3[nH]ncc3c(=O)[nH]2)cc1,87.9% (active)
20,O=C(c1ccc(F)cc1)N1CCC(C(=O)N2CCN(S(=O)(=O)c3ccccc3Br)CC2)CC1,-3.27%
21,CC(Oc1cccc(Cl)c1)C(=O)Nc1ccc(S(=O)(=O)Nc2ncccn2)cc1 (centres undefined),-4.25%
22,Cc1ccc(NC(=S)NCc2ccccc2Cl)c(C)c1,5.6%
23,COC(=O)N/N=C/c1c[n+]([O-])c2ccccc2[n+]1[O-],0.846%
24,CC(=O)Nc1ccc(/C=C/C(=O)c2ccccc2)cc1,30.2%

row,SMILES,activation
1,COc1cccc(NC(=O)CSc2nccn(-c3ccc4c(c3)OCCO4)c2=O)c1,8.35%
2,CSCCC(NC(=O)c1ccco1)C(=O)Nc1cc(C)ccn1 (centres undefined),4.08%
3,Cc1cccc(N2C(=O)SC(N(CC(=O)O)c3cccc(C)c3)C2=O)c1 (centres undefined),17.2%
4,O=C(c1ccc[nH]c1=S)N1CCN(S(=O)(=O)c2ccc(Br)cc2Cl)CC1,58% (active)
5,O=S(=O)(Nc1ccc(-c2ccc(N3CCOCC3)nn2)cc1)c1cc(Cl)ccc1Cl,12.9%
6,CC(=O)c1ccc(S(=O)(=O)NC2CC(=O)N(c3ccc4c(c3)OCCO4)C2)cc1 (centres undefined),8.08%
7,CCOc1ccc(/C=C/C(=O)OCC(=O)c2ccccc2OC)cc1OC,1.42%
8,Brc1cnc2ccccc2c1N1CCCCC1,4.42%
9,CC(=O)c1sc(N/N=C\c2ccc(C)cc2)nc1C,38.3%
10,Cc1ccsc1C(=O)N/N=C/c1ccc([N+](=O)[O-])cc1,59% (active)
11,COc1cc(SC)ccc1C(=O)Nc1nc(C)cs1,-71.7%
12,O=[N+]([O-])c1ccccc1/C=C/CN1CCCC(CO)C1 (centres undefined),-4.33%
13,COc1ccc(C2NC(=O)c3ccccc3N2)cc1 (centres undefined),73.7% (active)
14,CC(NC(=O)c1ccccc1F)c1cccc2ccccc12 (centres undefined),-4.26%
15,Cc1ccccc1-n1nnc2c(=O)oc3ccccc3c21,105% (active)
16,CN(c1cccc(NC(=O)Nc2ccc(Cl)cc2)c1)S(C)(=O)=O,115% (active)
17,CC(=O)Nc1ccc(NC(=O)CSC2=NS(=O)(=O)c3ccccc3N2)cc1,-10.3%
18,COc1ccccc1NC(=O)CCCc1c[nH]c2ccccc12,-2.42%
19,COc1ccc(C2CC(c3cccs3)=NN2C(=O)CCC(=O)O)cc1OC (centres undefined),-17.8%
20,Cc1ccc(C)c(C(C)NC(=O)C2CCCO2)c1 (centres undefined),2.29%
21,CCC(=O)Nc1ccc2nn(-c3ccc(F)cc3)nc2c1,63.6% (active)
22,CN(C)S(=O)(=O)c1ccc(N2CCCC2)c(C(=O)Nc2ccc(Br)cc2F)c1,14.1%
23,Cc1ccc(-c2c3c(=O)n(C)c(=O)n(C)c3cn2-c2ccccc2O)cc1,3.5%
24,O=C(c1ccc(Cl)c(S(=O)(=O)N2CCCCC2)c1)N1CCCCCC1,-11.6%

row,SMILES,activation
1,COCCN(C(=O)COC(=O)Cc1cccc(OC)c1)c1c(N)n(Cc2ccccc2)c(=O)[nH]c1=O,2.54%
2,Cc1cc(C)cc(NC(=O)C2CCN(c3nc(C)cc(C)n3)CC2)c1,11%
3,COc1ccc(-n2nnnc2CNC(=O)c2ccc3ccccc3c2)cc1,3.44%
4,Cc1ccccc1Nc1nc(N)nc(CSc2nnc3ccccn23)n1,-3.03%
5,CCN(CC)CCn1c2c(c(SCC(=O)Nc3ccc(C(C)C)cc3)nc1=O)CCC2,8.29%
6,CC(C)N(Cc1nnc(-c2ccc(Cl)cc2)o1)C(=O)C1=COCCO1,-12.7%
7,CCOC(=O)/C(C#N)=C/c1ccc(N2CCCCC2)cc1,54.1% (active)
8,COC(=O)[C@]1(C)N[C@H](c2ccc(-c3ccc(Cl)c(Cl)c3)cc2)[C@@H]2C(=O)N(C)C(=O)[C@@H]21,23%
9,CC(/C=N/NC(=O)c1cc(-c2ccc3ccccc3c2)n[nH]1)=C\c1ccco1,71.5% (active)
10,COc1ccccc1NS(=O)(=O)c1ccc(C(=O)N2CCN(c3ccccc3O)CC2)cc1,14.5%
11,COc1ccc2c(c1)C(=O)Nc1cc(Cl)ccc1N2,12.2%
12,COc1ccc(/C=C/C(=O)NC(=S)NN2CCCCC2c2cccnc2)cc1 (centres undefined),13.9%
13,COc1ccc(C(C(=O)NCC2CCCO2)N(C(=O)Cn2nnc3ccccc32)c2ccc(NC(C)=O)cc2)cc1OC (centres undefined),84% (active)
14,CCOC(=O)c1c(NC(=O)C2CC=CCC2C(=O)O)sc(C)c1CC (centres undefined),-15%
15,O=C(COC(=O)c1ccccc1Br)Nc1nnc(-c2ccccc2)o1,-10.6%
16,O=C1c2ccccc2NC(c2ccc(-c3cccc(Cl)c3)o2)N1O (centres undefined),76.4% (active)
17,C1=C(CCNc2ncnc3c2cnn3-c2ccccc2)CCCC1,61.4% (active)
18,Cc1ccc(NC(=O)CSc2nc(=O)n(CCN(C)C)c3c2CCCC3)c(C)c1,-10.7%
19,CCOc1cc(/C=C/c2nc3ccccc3c(=O)[nH]2)cc(Br)c1OC,14.8%
20,Cc1nc(C)c(C(=O)N(c2ccc(C)c(C)c2)C(C(=O)NCc2ccco2)c2ccccc2)s1 (centres undefined),-5.39%
21,CCC(c1nnnn1Cc1ccco1)N(CCc1ccccc1)Cc1cc2ccc(OC)cc2[nH]c1=O (centres undefined),9.84%
22,CC(=O)N/C(=C\c1ccccc1)C(=O)OC(C)C(=O)N(C)c1ccccc1 (centres undefined),2.37%

# Source: PubChem BioAssay AID504408 (Broad Institute, 2011)
